# EBV gp42 block = Epstein-Barr virus gp42 inhibitors, primary screen, biochemical, uHTS, fluorescence polarization; Fluorescence polarization binding assay, mP read-out; inhibition, % (tested at 21.74 µM); hit rate 0.42% among 220,000; Glycoprotein 42 (Epstein-Barr virus (strain AG876)), Q1HVG2; in the data active means inhibition above about 50%
# Target sequence (Q1HVG2 whole entry, looked up): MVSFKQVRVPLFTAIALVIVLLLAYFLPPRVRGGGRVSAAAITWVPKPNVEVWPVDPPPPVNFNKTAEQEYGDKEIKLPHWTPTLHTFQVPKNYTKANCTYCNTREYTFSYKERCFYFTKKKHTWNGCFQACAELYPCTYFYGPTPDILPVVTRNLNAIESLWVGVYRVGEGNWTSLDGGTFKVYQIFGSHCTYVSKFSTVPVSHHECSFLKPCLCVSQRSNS
# BCLXL inh = inhibitors of human Bcl-xL, primary screen, biochemical, fluorescence polarization, HTS. Bcl-2-like protein 1 (Homo sapiens), Q07817. GST-Bcl-xL / FITC-Bim BH3 peptide fluorescence polarization. inhibition, % at 10.9 µM. AID 2129, 2009. hit rate 0.7% among 320,000;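 active means inhibition above the mean of all tested compounds plus 3 SD, cutoff set per campaign, cut at about 30% in these data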;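 further: 0% = DMSO wells and 100% = unlabeled Bim-BH3 peptide competitor; inhibitors lower millipolarization by displacing the labeled peptide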
# Target sequence (Q07817 whole entry, looked up): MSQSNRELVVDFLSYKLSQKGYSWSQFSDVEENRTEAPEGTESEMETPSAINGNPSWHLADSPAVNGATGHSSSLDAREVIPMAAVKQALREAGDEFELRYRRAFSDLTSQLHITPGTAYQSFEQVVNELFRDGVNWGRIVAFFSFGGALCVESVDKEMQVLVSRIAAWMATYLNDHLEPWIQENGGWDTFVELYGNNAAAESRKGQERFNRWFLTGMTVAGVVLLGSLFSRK
# MEX-5 binding = MEX-5 zinc finger RNA-binding disruptors – biochemical, C. elegans, fluorescence polarization, MLPCN library, primary screen; Zinc finger protein mex-5 (Caenorhabditis elegans), Q9XUB2; MEX-5/FITC-TCR2 RNA binding; hits give low values; activity score (negative = inhibition of binding), % at 10 µM; hit rate 0.38% among 300,000; AID 1832, 2009;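 active means inhibition past about -25% in most replicates, and total fluorescence under double the plate's negative control median, limit read from the data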;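 further: 0% = DMSO and -100% = 5 µM competing unlabeled TCR2 RNA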
# eLon inh = inhibitors of E. coli Lon protease, primary screen, biochemical, fluorescence polarization; P0A9M0; purified E. coli Lon protease; inhibition, % at 7.94 µM; hit rate 0.42% among 360,000; in the data active means inhibition above about 13%, passing the limit was not always enough;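 further: 0% = enzyme with probe and DMSO and 100% = no enzyme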
# GLD-1 TGE inh = GLD-1/TGE RNA complex disruptors, primary screen, biochemical, fluorescence polarization; Female germline-specific tumor suppressor gld-1 (Caenorhabditis elegans), Q17339; purified GLD-1 + fluorescein TGE RNA; inhibition, % at 5.96 µM; hit rate 0.44% among 320,000; AID 2280, 2010;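 active means percent inhibition above a per-plate cutoff, the plate mean of test compounds plus 3 SD, cut at about 30% in these data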;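 further: 0% = DMSO wells with GLD-1 and probe and 100% = wells lacking GLD-1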
# Active calls of the source: *; · = not tested or not shown. A selection: hits, their analogues and other compounds. The true share with any hit is near 1.3%.
SMILES,EBV gp42 block,BCLXL inh,MEX-5 binding,eLon inh,GLD-1 TGE inh
N#Cc1c(-c2ccccc2Cl)cc(-c2ccccc2)[nH]c1=S,11,9,-1,·,2
CN1/C(=C\C=N\NC(=O)c2ccc(O)cc2)C(C)(C)c2ccccc21,-7,39*,5,13,32*
CC(C)(C)OC(=O)C[C@H]1C/C=C\C[C@H](CC(=O)NCCO)C(=O)N[C@@H](Cc2ccccc2)COC1=O,·,·,·,-2,0
O=c1c(O)c(-c2cccs2)oc2ccc(Cl)cc12,30,46*,-5,-70,57*
CC1CCCCN1CCNC(=O)c1cc2c(=O)n(C)c3ccccc3c2n1C (configuration not stated),8,34*,-6,3,-50
O=C(Nc1ccc(Br)cc1Cl)NC1CC1,-4,1,0,-5,4
CCCCN(C(=O)c1cc2ccccc2o1)c1c(N)n(CC(C)C)c(=O)[nH]c1=O,-11,2,1,17,6
CC(=O)Nc1ccc(OCC(=O)Nc2ccc(Cl)c(S(=O)(=O)N3CCOCC3)c2)cc1,·,·,·,-13,3
c1cc(C(c2nnnn2C2CCCCC2)N2CCN3CCCC3C2)ccn1 (configuration not stated),6,37*,-5,7,28
CN(C)c1ccc(/C=N/NC(=O)c2ccc(NC(=O)c3ccccc3)cc2)cc1,-4,32*,-1,-1,17
Cc1ccc(CNC(=O)CCCn2nc(C)c3c(C)n(-c4ccccc4)nc3c2=O)cc1,·,0,-1,-6,-2
CC1CC(Nc2cccc(O)c2)=CC(=O)O1 (configuration not stated),-31,7,-3,-11,4
CCCCN1C(=O)/C(=C/C=C2\Oc3ccccc3N2CC)SC1=S,104*,·,-28*,-467,·
O=C(NC1CCCN(CCc2ccccc2)C1)c1c[nH]c2ccccc12 (configuration not stated),·,-6,1,-5,0
O=C1C=C(O)c2[nH]c(=O)ccc2C1=O,·,·,·,6,·
COc1ccc(C(=O)N2CCn3c(C)ccc3C2C)cc1 (configuration not stated),9,47*,1,-13,14
CCN(CC(=O)NCc1ccc(F)cc1)CC(=O)Nc1cc(S(=O)(=O)N(C)C)ccc1C,·,-10,·,-3,-1
CC(=O)Nc1ccc(S(=O)(=O)NNC(=O)C(=O)NNc2ccccn2)cc1,-8,2,-45*,7,8
COC/C=C/C1=CC2=CC(=O)C(C)(OC(=O)c3cnc4ccccc4n3)C(=O)C2=CO1 (configuration not stated),·,74*,-42*,·,58*
Cc1ccccc1C(=O)Nc1ccc2c(C#N)c3nc4ccccc4nc3n2c1,112*,42*,2,9,13
CCOC(=O)C1CCN(C(=O)CSc2nccc(C)n2)CC1,-1,9,2,-2,-13
CCN(CC(=O)Nc1cc(Cl)ccc1C)C(=O)c1ccc2c(c1)NC(=O)C(C)S2 (configuration not stated),·,-11,-2,-7,7
O=C(c1ccc2ccccc2c1)C1CCCN(S(=O)(=O)c2cccnc2)C1 (configuration not stated),-7,5,1,0,3
O=C1C=C(NNC(=O)c2ccccc2Br)CCC1,0,13,-5,22,69*
Cc1cc(C(F)(F)F)c2c(n1)sc1c(O)cc(=O)[nH]c12,-2,4,1,-1,3
SMILES,EBV gp42 block,BCLXL inh,MEX-5 binding,eLon inh,GLD-1 TGE inh
CCOC(=O)[C@]12CCC=C1N(Cc1cccc3ccccc13)C(=O)[C@H](CC(=O)N1CCSCC1)C2,·,·,·,10,·
Cc1cccc(Oc2ccc(NC(=O)C3=CC=CN4CCS(=O)(=O)N=C34)cc2)c1,·,3,·,-2,7
O=C(OCc1c(F)cccc1Cl)c1cc([N+](=O)[O-])ccc1N1CCOCC1,·,3,0,-4,8
N#CC(C#N)=Cc1ccc(-c2ccc(S(=O)(=O)N=C(N)N)cc2)o1,10,5,-38*,-14,-5
CC1=Nc2ccccc2/C1=C\c1nc(-c2ccc(C(F)(F)F)cc2)oc1O,40,60*,·,-152,11
CC[n+]1c(/C=C/Nc2ccccc2)sc2ccccc21,-48,-4,-2,-1,-19
Cc1cccc2cc3c(nc12)-c1ccccc1C3=O,·,5,3,5,1
O=[N+]([O-])c1cc(-c2ccc(C(=S)N3CCOCC3)o2)ccc1Cl,1,37*,-1,-1,19
COC/C=C/C1=CC2=CC(=O)C(C)(OC(=O)c3cnc4ccccc4n3)C(=O)C2=CN1CCCOC(C)C (configuration not stated),10,16,0,13,7
COc1ccc(C(=O)c2sc3nc(C)cc(-c4cccs4)c3c2N)cc1,102*,·,-44*,-74,·
CCCN(C(=O)COC(=O)c1nc2nc(C)cc(C)n2n1)C1CCS(=O)(=O)C1 (configuration not stated),·,-2,·,-4,1
COc1ccc(C=NNc2nc3ccccc3s2)cc1,·,·,·,11,·
CC1(C(=O)NNC(=O)c2ccc(=O)oc2)CC1Br (configuration not stated),33,37*,-13,-43,29
CCc1noc(C)c1C(=O)N1CCSC1=Nc1cccc(Cl)c1C,·,4,1,0,1
Cc1nnc(SC(C)C(=O)Nc2ccc(N3CCOCC3)cc2)n1Cc1ccccc1 (configuration not stated),·,·,·,6,·
CS(=O)(=O)N(CC(=O)Nc1ccc(S(=O)(=O)N2CCCC2)cc1)c1ccccc1,-24,6,0,-6,-6
C=CCN1C(=O)[C@]2(c3ccccc31)C1CCCC=C1C(C#N)=C(N)C2(C#N)C#N (some centres not stated),-12,-5,2,-6,-1
COc1ccc(C2CCCN2C(=O)Nc2ccc(Cl)cc2)cc1OC (configuration not stated),-16,-6,5,-8,4
Cc1ccc(C(=O)OCc2nc3ccsc3c(=O)[nH]2)o1,·,2,-3,-11,5
N#CC(C(=O)NC1CCCCC1)c1nc2ccccc2nc1N1CCN(c2ccc(F)cc2)CC1 (configuration not stated),14,·,-76*,·,·
CCCOc1cccc(C2C(C(=O)c3ccco3)=C(O)C(=O)N2c2nnc(C)s2)c1 (configuration not stated),·,41*,-32*,8,56*
COc1ccccc1OC(=O)Nc1ccc(Cl)cc1,·,48*,0,-4,11
Cc1cccc(OCC(O)Cn2ccnc2C)c1 (configuration not stated),·,9,-1,8,2
c1coc(-c2nc(-c3ccco3)c(-c3ccco3)nc2-c2ccco2)c1,63*,80*,3,17*,23

# Screening results deposited in PubChem BioAssay by several laboratories.
